# Inconclusive results are not listed. Values without a mark were called inactive. Activity calls are given as the source filed them. Calls come from the whole dose curve; as a rule, active = well fitted inhibition curve with a large enough effect; inconclusive = small, poorly fitted or top-dose-only effect; inactive = flat fitted curve, though single readings scatter.
# System: ECU
# Test: qHTS profiling for inhibitors of Plasmodium falciparum proliferation (AID 504749); note: nearly all actives have a fitted effect of over 60% in size;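 for activity, negative = inhibition: 0% = DMSO vehicle and full inhibition = artemisinin control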
# Conditions: P. falciparum in erythrocytes, SYBR Green DNA, 72 h; series mostly up to 12.8 µM; activity, negative = inhibition: at the top concentration
# How it was run: (§1)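 SYBR Green fluorescence (ex 485 nm, em 535 nm) reports parasite DNA after 72 h compound exposure of infected red cells at 0.3% parasitemia, 2.5% hematocrit; signal normalized to 0.29 uM artemisinin and vehicle wells.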
# Potency is the fitted concentration of half-maximal effect.
Compound,"activity, negative = inhibition",Potency
CC1(C)S[C@H]2C(NC(=O)[C@@H](N)c3ccc(O)cc3)C(=O)N2[C@@H]1C(=O)O (stereo partly drawn),2.17% [at 28.7 µM],–
CN(C)CCc1c[nH]c2ccc(CC3COC(=O)N3)cc12 (stereo not drawn),0.294% [at 28.7 µM],–
C[C@@]12CCC(=O)C=C1C=CC1C2CC[C@]2(C)C1CC[C@@]21CCC(=O)O1 (stereo partly drawn),-10.6% [at 28.7 µM],–
NC(CCC(=O)N[C@@H](CS)C(=O)NCC(=O)O)C(=O)O (stereo partly drawn),–,10 µM (active)
CC(C)Oc1ccc2c(=O)cc(-c3ccccc3)oc2c1,-0.213% [at 28.7 µM],–
N[C@@H]1C(O)OC(CO)C(O)C1O (stereo partly drawn),9.23% [at 28.7 µM],–
CCC1OC(=O)CC(O)C(C)[C@@H](O[C@@H]2OC(C)[C@H](O[C@@H]3C[C@@](C)(O)C(O)C(C)O3)C(N(C)C)C2O)[C@H](CC=O)CC(C)C(=O)/C=C/C(C)=C/[C@@H]1COC1OC(C)C(O)C(OC)[C@@H]1OC (stereo partly drawn),-29.1% [at 28.7 µM],–
CC(=O)[C@]1(O)CCC2C3C=C(Cl)C4=CC(=O)C5CC5[C@@]4(C)C3CC[C@]21C (stereo partly drawn),1.2% [at 28.7 µM],–
CO[C@]12C(COC(N)=O)C3=C(C(=O)C(C)=C(N)C3=O)N1CC1NC12 (stereo partly drawn),–,1.41 µM (active)
C[C@@]12C=CC(=O)C=C1CCC1C3CC(O)[C@@](O)(C(=O)CO)[C@]3(C)CC(O)[C@]12F (stereo partly drawn),10.3% [at 28.7 µM],–
CCC1OC(=O)C(C)[C@@H](O[C@H]2C[C@@](C)(OC)C(O)C(C)O2)C(C)[C@@H](O[C@@H]2OC(C)CC(N(C)C)C2O)[C@@](C)(O)CC(C)C(=O)[C@@H](C)C(O)[C@]1(C)O (stereo partly drawn),-6.17% [at 28.7 µM],–
CC1C2CCC3C4CC=C5CC(N(C)C)CC[C@@]5(C)C4CC[C@@]32CN1C (stereo partly drawn),3.91% [at 28.7 µM],–
CCC(C)C(=O)OC1CC(O)C=C2C=CC(C)C(CCC(O)CC(O)CC(=O)O)C21 (stereo not drawn),-0.772% [at 28.7 µM],–
OCC1OC(n2cnc3c(=S)nc[nH]c32)C(O)C1O (stereo not drawn),-7.33% [at 28.7 µM],–

# System: FAB9
# Test: as above
# Conditions: P. falciparum in erythrocytes, SYBR Green DNA, 72 h; series mostly up to 12.8 µM; activity, negative = inhibition: at the top concentration
# How it was run: as §1
Compound,"activity, negative = inhibition",Potency
CC1(C)S[C@H]2C(NC(=O)[C@@H](N)c3ccc(O)cc3)C(=O)N2[C@@H]1C(=O)O (stereo partly drawn),5.85% [at 28.7 µM],–
CN(C)CCc1c[nH]c2ccc(CC3COC(=O)N3)cc12 (stereo not drawn),7.1% [at 28.7 µM],–
C[C@@]12CCC(=O)C=C1C=CC1C2CC[C@]2(C)C1CC[C@@]21CCC(=O)O1 (stereo partly drawn),2.94% [at 28.7 µM],–
CC(C)Oc1ccc2c(=O)cc(-c3ccccc3)oc2c1,7.54% [at 28.7 µM],–
CCCCCCCCCc1ccc(OCCOCCOCCOCCOCCOCCOCCOCCOCCO)cc1,6.75% [at 28.7 µM],–
CC(=O)O[C@@]1(C(C)=O)CCC2C3CC(C)C4=CC(=O)CC[C@@]4(C)C3CC[C@]21C (stereo partly drawn),0.838% [at 28.7 µM],–
N[C@@H]1C(O)OC(CO)C(O)C1O (stereo partly drawn),11.2% [at 28.7 µM],–
CC(=O)OCC(=O)[C@@]12OC3(CCCC3)OC1CC1C3CCC4=CC(=O)C=C[C@@]4(C)[C@]3(F)C(O)C[C@]12C (stereo partly drawn),1.4% [at 28.7 µM],–
CCC1OC(=O)CC(O)C(C)[C@@H](O[C@@H]2OC(C)[C@H](O[C@@H]3C[C@@](C)(O)C(O)C(C)O3)C(N(C)C)C2O)[C@H](CC=O)CC(C)C(=O)/C=C/C(C)=C/[C@@H]1COC1OC(C)C(O)C(OC)[C@@H]1OC (stereo partly drawn),-3.75% [at 28.7 µM],–
C=Cc1c(C)/c2[n-]/c1=C\c1[n-]c(c(CC)c1C)/C=c1\[n-]c3c(c1C)C(=O)C(C(=O)[O-])C=3c1[n-]c(c(C)c1CCC(=O)[O-])\C=2.[Cu].[Na+].[Na+] (stereo not drawn),-19.6% [at 28.7 µM],–
CCC(=O)O[C@@]1(C(=O)CCl)C(C)CC2C3CCC4=CC(=O)C=C[C@@]4(C)[C@]3(F)C(O)C[C@]21C (stereo partly drawn),-25.6% [at 28.7 µM],–
CC(=O)[C@]1(O)CCC2C3C=C(Cl)C4=CC(=O)C5CC5[C@@]4(C)C3CC[C@]21C (stereo partly drawn),0.38% [at 28.7 µM],–
CO[C@]12C(COC(N)=O)C3=C(C(=O)C(C)=C(N)C3=O)N1CC1NC12 (stereo partly drawn),–,5.01 µM (active)
C[C@@]12C=CC(=O)C=C1CCC1C3CC(O)[C@@](O)(C(=O)CO)[C@]3(C)CC(O)[C@]12F (stereo partly drawn),9.61% [at 28.7 µM],–
CCC1OC(=O)C(C)[C@@H](O[C@H]2C[C@@](C)(OC)C(O)C(C)O2)C(C)[C@@H](O[C@@H]2OC(C)CC(N(C)C)C2O)[C@@](C)(O)CC(C)C(=O)[C@@H](C)C(O)[C@]1(C)O (stereo partly drawn),8.65% [at 28.7 µM],–
CC1C2CCC3C4CC=C5CC(N(C)C)CC[C@@]5(C)C4CC[C@@]32CN1C (stereo partly drawn),5.41% [at 28.7 µM],–
CCC(C)C(=O)OC1CC(O)C=C2C=CC(C)C(CCC(O)CC(O)CC(=O)O)C21 (stereo not drawn),7.77% [at 28.7 µM],–
OCC1OC(n2cnc3c(=S)nc[nH]c32)C(O)C1O (stereo not drawn),-3.41% [at 28.7 µM],–

# System: GB4
# Test: as above
# Conditions: P. falciparum in erythrocytes, SYBR Green DNA, 72 h; series mostly up to 12.8 µM; activity, negative = inhibition: at the top concentration
# How it was run: as §1
Compound,"activity, negative = inhibition",Potency
CC1(C)S[C@H]2C(NC(=O)[C@@H](N)c3ccc(O)cc3)C(=O)N2[C@@H]1C(=O)O (stereo partly drawn),0.699% [at 28.7 µM],–
CN(C)CCc1c[nH]c2ccc(CC3COC(=O)N3)cc12 (stereo not drawn),-7.5% [at 28.7 µM],–
C[C@@]12CCC(=O)C=C1C=CC1C2CC[C@]2(C)C1CC[C@@]21CCC(=O)O1 (stereo partly drawn),-13.4% [at 28.7 µM],–
NC(CCC(=O)N[C@@H](CS)C(=O)NCC(=O)O)C(=O)O (stereo partly drawn),–,6.75 µM (active)
CC(=O)O[C@@]1(C(C)=O)CCC2C3CC(C)C4=CC(=O)CC[C@@]4(C)C3CC[C@]21C (stereo partly drawn),-5.88% [at 28.7 µM],–
CCC(=O)O[C@@]1(C(=O)CCl)C(C)CC2C3CCC4=CC(=O)C=C[C@@]4(C)[C@]3(F)C(O)C[C@]21C (stereo partly drawn),–,12 µM (active)
CC(=O)[C@]1(O)CCC2C3C=C(Cl)C4=CC(=O)C5CC5[C@@]4(C)C3CC[C@]21C (stereo partly drawn),-8.17% [at 28.7 µM],–
C[C@@]12C=CC(=O)C=C1CCC1C3CC(O)[C@@](O)(C(=O)CO)[C@]3(C)CC(O)[C@]12F (stereo partly drawn),-1.91% [at 28.7 µM],–
CCC1OC(=O)C(C)[C@@H](O[C@H]2C[C@@](C)(OC)C(O)C(C)O2)C(C)[C@@H](O[C@@H]2OC(C)CC(N(C)C)C2O)[C@@](C)(O)CC(C)C(=O)[C@@H](C)C(O)[C@]1(C)O (stereo partly drawn),-16.8% [at 28.7 µM],–
CC1C2CCC3C4CC=C5CC(N(C)C)CC[C@@]5(C)C4CC[C@@]32CN1C (stereo partly drawn),-7.36% [at 28.7 µM],–
CCC(C)C(=O)OC1CC(O)C=C2C=CC(C)C(CCC(O)CC(O)CC(=O)O)C21 (stereo not drawn),-0.893% [at 28.7 µM],–

# From PubChem BioAssay (NCATS)
